Tgondii IFNg – T. gondii growth inhibition under IFN-gamma | Toxoplasma gondii growth in IFN-gamma-treated host cells; hits give low values | actives 3.8% (n = 69,000) | activity change, negative = inhibition, % (concentration not given with the values) | AID 1259416; in the data active = activity change below about -70%, passing the limit was not always enough;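 also: host cells are HeLa cells infected with Toxoplasma gondii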
An asterisk follows results filed as active; i = inactive; ! = not active in a repeat. This is one part of a sample in which hits are shown more often than they occur.

SMILES	Tgondii IFNg
Cc1cccc(CN2CCCC3(CCN(S(=O)(=O)c4ccc(F)cc4)C3)C2)n1 (centres undefined)	-9.5
CCOc1nc2c(c(C)nn2-c2cccc(C)c2)c(C)c1CCC(=O)NCCc1c[nH]c2ccccc12	-78.9*
COCC(=O)N[C@H]1CN(Cc2scnc2C)C[C@H]2CCCO[C@H]21	-81.2*
Cc1cccc(-c2nc(CSc3nc4c(=O)[nH]cnc4n3-c3ccccc3)c(C)o2)c1	-109.8*
CCn1c(CC2CCN(CCc3ccccc3)CC2)n[nH]c1=O	-5.3
Cc1nnc(CCNc2ccnc(C(=O)NC3CC3)c2)s1	-2.7
CN(CCCn1cccn1)Cc1ccc2cccc(O)c2n1	-8.8
CCCCN(C)C(=O)c1ccc2ccc(N3CCN(CC4CC4)CC3)n2c1	20.4
CCOc1ccc(NC(=O)NCC(c2cccnc2)c2cn(C)c3ccccc23)cc1 (centres undefined)	i
CC(C)(C)c1ccc(C(=O)N2CCCn3c2nc2ccccc2c3=O)cc1	-40.1
Cc1ccccc1CN1CCC2(CC1)CC(NC(=O)C1CC1)C2	-0.5
COc1ccc(-c2nc3c(s2)CN(S(=O)(=O)c2cc(C)cc(C)c2)CC3)cc1OC	-124.8*
C=CCN1CCC2(CC1)CC(NC(=O)c1csnn1)c1ccccc1O2 (centres undefined)	-30.9
CCc1[nH]c2c(CNC(=O)CCn3cnnn3)cc(F)cc2c1C	14.4
NC(=S)c1cc(-c2ccccc2)c(C(F)(F)F)s1	-93.5*
COc1cccc(-c2nc3c(s2)CN(S(=O)(=O)c2ccc(CC(C)C)cc2)CC3)c1	-17.4
COCC(=O)N1C[C@@H](C)[C@H](OC)CN(C)C(=O)c2ccc(NC(=O)c3ccc(-c4ccccc4)cc3)cc2OC[C@H]1C	-102.9*
COC(=O)c1c(NCc2ccc(OC)c(OC)c2)c2cccc(Cl)c2[nH]c1=O	-50.5
O=C1CN2Cc3c(ccc(Cl)c3Cl)N=C2N1	-82.8*!
Cc1cccc(N2C[C@H]3CN(C(=O)c4ccccc4)C[C@H]3C2)n1	9.6
CS(=O)(=O)N1CCCC(CCc2ccnc(Nc3ccccn3)c2)C1 (centres undefined)	38.6
CCc1ccc(NC(=O)N2CCc3nc(-c4ccc(OC)c(OC)c4)sc3C2)cc1	-79.2*
Cc1cccc(COC[C@@H]2CCC3C(CCN3S(C)(=O)=O)O2)n1 (some centres undefined)	3.5
CC(C)Cc1cc(CNc2nc(-c3cccnc3)nc3c2CCNC3)no1	-35.9
Cc1cnc(C(=O)NCC2OCCc3cn(C)nc32)cn1 (centres undefined)	i
SMILES	Tgondii IFNg
Cn1cc(-c2cc3n(n2)CCC(=O)N3CCCC(=O)NCc2ccccn2)c2ccccc21	53.2
CN(c1ncccn1)C1COC2(CCCN(c3ncccn3)C2)C1 (centres undefined)	-4.4
CCN1CCC2(CC1)OC(=O)C(C)=C2C(=O)Nc1ccc(F)cc1F	138.3
COc1ccc(CNC(=O)Cn2c(=O)cc(-c3nc(C)no3)c3ccccc32)cc1	2.3
CC(C)(C)c1ccc2oc(CNC(=O)c3cccnc3)nc2c1	5.3
Cc1cccc(C(=O)N2CCC3(CC2)Nc2ccc(Cl)cc2-n2cccc23)c1	-6.0
Cc1nc2ccccn2c1CN(C)Cc1nc(-c2cccnc2)no1	-35.5
Cc1ccccc1NC(=O)N1C[C@H]2[C@H](C(=O)N(C)C)CCS(=O)(=O)[C@H]2C1	10.6
COc1ccc(OCC(=O)Nc2cccc(-c3nnc4c5ccccc5c(C)nn34)c2)cc1	-76.4*
Cc1ccc(C)c(NC(=O)C(=O)NCCc2sc(-c3ccc(Cl)cc3)nc2C)c1	72.8
COc1ccc2c(c1)N(C[C@H](C)CN(C)C)c1ccccc1S2	28.9
CCCn1ccnc1CN1CCCC(c2nn(C)c(=O)n2CC)C1 (centres undefined)	3.6
Cc1ccc(C)c(-c2coc(-c3ccc(NC(=O)Nc4ccccc4F)cc3)n2)c1	-34.9
COCC(NC(=O)c1cc(-c2ccccc2Cl)oc1C)c1ccccn1 (centres undefined)	-35.4
C=CC(=O)Nc1cc2c(Nc3ccc(F)c(Cl)c3)ncnc2cc1OCCCN1CCOCC1	-4.2
COC(=O)c1c(NC(C)c2ccccc2)c2cccc(Cl)c2[nH]c1=O (centres undefined)	-19.4
Oc1cc(-c2cccc3c2Oc2ccccc2S3)cc2c1OCCNC2	-60.0
CCCN(CCC)S(=O)(=O)c1ccc(NC(=O)c2ccc3c(c2)OCO3)cc1	-64.8
O=C(NCC(O)c1ccccc1)c1ccc(NC(=O)C2CCC2)cc1 (centres undefined)	7.4
CC(C)n1nc(CNc2ncccn2)c2c1CN(C(=O)N(C)C)CC2	-75.5*
COc1cccc(CNC(=O)Cn2ncc3c(N4CCC(C)CC4)ncnc32)c1	-99.9*
Cc1nonc1C(=O)NCC(c1ccco1)N1CCCC1 (centres undefined)	10.0
COc1ccc(NC(=O)CS(=O)CC(=O)Nc2ccc(N3CCOCC3)cc2)cc1 (centres undefined)	-1.5
Cc1cnc(C(=O)N2CC[C@@H]3C[C@H](c4nccs4)O[C@H]3C2)cn1	1.7
O=C(c1ccc(Nc2nccc(-c3cc4ccccc4s3)n2)cc1)N1CCC(N2CCCC2)CC1	-70.6*
SMILES	Tgondii IFNg
Cc1nc2c(c(NC3CC3)n1)CCN(Cc1cnn(C)c1)CC2	-51.5
COc1ccc(-c2nnc(-c3nc(NCc4ccccc4C)c4ccccc4n3)o2)cc1	32.0
CC(=O)N1CCN(c2ncc(-c3cc(C)no3)c(-c3ccc(C)nc3)n2)CC1	-8.4
CCCCN(CC)C(=O)c1ccc(-c2nc(CN3CCN(c4ccccc4)CC3)c(C)o2)cc1	-68.7
CN(CC1CCCCO1)C(=O)c1ccc2cccnc2n1 (centres undefined)	16.9
COc1cccc(-c2nccn2CCc2cnc[nH]2)c1OC	7.7
O=C(Sc1ccc(Cl)cc1)c1cccnc1Oc1ccccc1	-102.4*
COc1ccc(NC(=O)Cn2ncc3c(N4CCN(c5ccccn5)CC4)ncnc32)cc1Cl	119.9
Cc1oc(-c2ccoc2)nc1CN1CCCCC1CCc1ccccc1 (centres undefined)	-6.1
CC1Cc2cc(CN(C)C(=O)Cn3c(=O)oc4ccc(Cl)cc43)ccc2O1 (centres undefined)	-92.3*
COc1ccc(S(=O)(=O)N(C)C[C@@H]2OCCCC[C@@H](C)Oc3ccc(NC(=O)Cc4ccccc4)cc3C(=O)N([C@@H](C)CO)C[C@H]2C)cc1	-6.7
CC(C)c1nc2cc(-c3ccc(S(C)(=O)=O)cc3)ccc2o1	126.9
O=c1cc(-c2ccc(O)c(O)c2)oc2cc(O)cc(O)c12	9.1
Cc1nc(-c2ccc(Cl)cc2)cs1	-0.5
Cc1cc(-c2onc(C)c2C(=O)Oc2ccc(Cl)cc2)no1	-30.3
CCN1CCOCC12CCN(c1cnccn1)CC2	-45.2
C=CCOCC12CCCOC1CCN(S(=O)(=O)C1CC1)C2 (centres undefined)	49.4
CC(C)N1CCN(c2ccc3ccc(C(=O)NC4CCCC4)cn23)CC1	-8.9
N#Cc1ccc(-c2ccc([C@@H]3[C@@H]4CN(S(=O)(=O)Cc5ccccc5)C[C@H]3N4)cc2)cc1	-70.6*
Cc1ccc2c(C(=O)N3CCN(C4CCN(C)CC4)CC3)cc(NC(=O)C(C)C)cc2n1	5.8
CCOc1cc2ncc(C#N)c(Nc3ccc(F)c(Cl)c3)c2cc1NC(=O)/C=C/CN(C)C	-76.8*
Cc1cc2cc(NC(=O)CCC(=O)Nc3nnc(C)s3)cc(Cl)c2o1	13.0
COc1ccc(F)c([C@@H]2NC(=O)CC[C@H]2NCc2cn[nH]c2-c2ccccc2)c1	-0.7
CN1C[C@]23CN(C(=O)C4CCC4)C[C@@H](C[C@H]2S1(=O)=O)O3	4.8
Cc1ccc(CN2C[C@@H]3c4nc(N(C)C)ncc4CS(=O)(=O)[C@H]3C2)cc1	7.2

High-throughput results: PubChem, Broad Institute
